# From ChEMBL document CHEMBL3988442, “University of Dundee, Small-Polar-MMV Screening Library” (2021)
# What was measured:
# [1] = molecular target: T1, Aspartate--tRNA(Asp/Asn) ligase (Mycobacterium tuberculosis (strain ATCC 25618 / H37Rv)) (UniProt P9WFW3); experiment: Assay for Asp RNA synthetase-1 from Mycobacterium tuberculosis; type: functional; design: scale not given: direction of the effect not stated beside the values; settings: 30 µM; note: in the data most compounds retested in dose-response had high values
# T1 sequence (whole entry): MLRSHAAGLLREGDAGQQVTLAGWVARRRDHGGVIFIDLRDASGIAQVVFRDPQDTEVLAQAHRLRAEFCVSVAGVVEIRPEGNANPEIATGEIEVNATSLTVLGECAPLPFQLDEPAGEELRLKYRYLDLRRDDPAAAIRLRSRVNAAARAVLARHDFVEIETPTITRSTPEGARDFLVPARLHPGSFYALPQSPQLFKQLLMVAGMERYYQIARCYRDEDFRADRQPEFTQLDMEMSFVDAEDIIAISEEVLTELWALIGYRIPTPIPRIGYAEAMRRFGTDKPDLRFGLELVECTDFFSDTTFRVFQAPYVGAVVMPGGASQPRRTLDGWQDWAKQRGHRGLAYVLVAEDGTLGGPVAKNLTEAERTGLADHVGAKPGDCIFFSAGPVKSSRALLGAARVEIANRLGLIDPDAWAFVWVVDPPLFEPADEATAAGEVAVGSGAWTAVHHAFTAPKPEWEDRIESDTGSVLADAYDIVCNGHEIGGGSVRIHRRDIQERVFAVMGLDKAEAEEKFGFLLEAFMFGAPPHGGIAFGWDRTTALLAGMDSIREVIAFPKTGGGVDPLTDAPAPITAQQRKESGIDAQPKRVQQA
# [2] = molecular target: Shiga toxin 2 (Escherichia coli O157:H7) (UniProt P09385+P09386); experiment: E. coli 0.157:H7 Shiga Toxin SOP - stx2 screening assay; type: functional; design: scale not given: direction of the effect not stated beside the values; settings: 30 µM
SMILES,Percent Effect [1] [%],Percent Effect [2] [%]
CC(C)Cc1noc(CN2CCN(CCOc3ccc(Cl)cc3)CC2)n1,0.745,10.8
CCn1nc2c(cc1=O)CN(Cc1nc(-c3ccsc3)no1)CC2,5.03,-16.2
CC(O)CN1CCN(C(=O)c2ccc(N(C)C)nn2)CC1 (centres undefined),-6.65,-70.5
CS(=O)(=O)CC(=O)N1C[C@@H]2COC[C@]2(c2nnc(C3CC3)o2)C1,-1.72,-40.1
Cc1cc(CNC(=O)N2CCN(c3nc(C)c(C)s3)CC2)no1,-1.96,24
NC(=O)CC1CCN(C(=O)NCc2ccccc2-n2cccn2)CC1,-3.48,-4.75
CCc1nc(CC(=O)N2CCN(c3cnccn3)CC2)cs1,-3.74,-11.5
Cc1ccc(C(=O)N2Cc3c(CN4CCCCC4)nn(C)c3C2)cc1C,4.62,-4.53
CNC(=O)c1ccc(CN(C(=O)c2scnc2C)C2CC2)cc1,-2.83,-32.1
O=C(NCCCO)Nc1cccc(Cl)c1F,1.48,-9.57
Cc1nn(C)c2c(N3CCN(C(=O)NC4CCCCC4)CC3)ncnc12,-5.2,-44.8
CCOC(=O)N1CCN(c2nc(NCCCO)c3ccccc3n2)CC1,1.68,-29.9
Cc1cnc2c(c1NCc1ccncc1)c(=O)n(C)c(=O)n2C,-5.41,1.78
O=C(c1cnn2c1OCCC2)N1CCN(C/C=C/c2ccccc2)CC1,3.28,-6.18
COc1ncc(C2(O)CCN(Cc3cccs3)CC2)c(OC)n1,-0.868,-24.4
Cc1nc(CSCCC(=O)NCc2cccnc2N(C)C)cs1,1.66,-9.97
O=C(c1cnccn1)N1CCOC2(CCN(Cc3ccsc3)CC2)C1,-1.8,-12.9
